± gives the standard deviation of the averaged measurements.
Test system: AEK1 (Tb927.3.2440)
Test: percent reduction in TR-FRET probe signal relative to DMSO control; higher = stronger displacement of ATP-site probe (binding)
Conditions: 1 µM; incubation time 1 h

Row | Structure (SMILES) | percent reduction in TR-FRET probe signal [%]
1 | CC(C)(C)c1cc(NC(=O)Nc2ccc(-c3cn4c(n3)sc3cc(OCCN5CCOCC5)ccc34)cc2)no1 [Quizartinib (AC220)] | 9.26 ± 2.9
2 | COc1ncc(-c2cc(-c3ncc(CN4C[C@@H](C)O[C@@H](C)C4)o3)c3cn[nH]c3c2)cc1NS(C)(=O)=O | -2.16 ± 6.2
3 | Cn1c(=O)c(F)c(Nc2ccc(I)cc2F)c2c(=O)n(C[C@@H](O)CO)cnc21 | 10.1 ± 14
4 | O=C1N=C(NCc2cccs2)S/C1=C\c1ccc2ncccc2c1 | 8.12 ± 4.7
5 | COc1cc(Nc2c(C#N)cnc3cc(OCCCN4CCN(C)CC4)c(OC)cc23)c(Cl)cc1Cl [Bosutinib (SKI-606)] | 0.893 ± 13
6 | Nc1ncnc2c1c(-c1cccc(OCc3ccccc3)c1)cn2[C@H]1C[C@@H](CN2CCC2)C1 | 0.997 ± 12
7 | Cc1ccc2nc(NCCN)c3ncc(C)n3c2c1 | -7.43 ± 3.5
8 | O=C1NC(=O)/C(=C/c2cccc(C(F)(F)F)c2)S1 | -3.02 ± 1.9
9 | O=C(Nc1cccc(Nc2ncc(Br)c(NCCc3cnc[nH]3)n2)c1)N1CCCC1 | 52.9 ± 12
10 | CC(C)(C)NS(=O)(=O)c1cncc(-c2cc(F)c3nc(N)nn3c2)c1 | -7.77 ± 4.5
11 | Oc1c(F)cc(-c2cnccc2-c2ccc(N3CCOCC3)cc2)cc1F | 8.04 ± 13
12 | O=C(NC1CCNCC1)c1n[nH]cc1NC(=O)c1c(Cl)cccc1Cl | -2.75 ± 9.5
13 | CNC(=O)c1ccc(C)c(-n2c(C)cc(OCc3ccc(F)cc3F)c(Br)c2=O)c1 | -1.42 ± 7.4
14 | Cc1cnc(Nc2ccc(N3CCN(C)CC3)cc2)nc1Nc1cccc(S(=O)(=O)NC(C)(C)C)c1 | 5.49 ± 1.9

From the supplement of paper PMC10720658
